In PubChem BioAssay (NCI):
The panel holds about 83,000 compounds, 20% with a hit somewhere; the sample as a whole holds those more often.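 Cell lines were cultured in 96-well plates, exposed to a single compound concentration, and assessed for percent growth 48 hours later.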 Unmarked numbers belong to inactive results. Calls of active or inactive are those of the source. The calls were made as follows: active = growth percent below 10; inactive = the rest.

What was measured:
Assay in all cases: NCI-60 one-dose screen, 48 h (100 = growth as untreated, 0 = no growth, -100 = all killed)
NCI-H522 lung = conditions: 10 µM unless noted
A549/ATCC NSCLC = conditions: 10 µM unless noted
COLO 205 colon = conditions: 10 µM
SNB-75 CNS = conditions: 10 µM unless noted
SNB-19 CNS = conditions: 10 µM unless noted
EKVX NSCLC = conditions: 10 µM unless noted
UO-31 renal = conditions: 10 µM unless noted
TK-10 renal = conditions: 10 µM unless noted
ACHN renal = conditions: 10 µM unless noted
CAKI-1 renal = conditions: 10 µM unless noted
MOLT-4 leukemia = conditions: 10 µM
RPMI-8226 leukemia = conditions: 10 µM unless noted
OVCAR-8 ovarian = conditions: 10 µM unless noted
OVCAR-5 ovarian = conditions: 10 µM unless noted
MDA-MB-435 melanoma = conditions: 10 µM unless noted
HT29 colon = conditions: 10 µM unless noted
SK-OV-3 ovarian = conditions: 10 µM unless noted
T-47D breast = conditions: 10 µM unless noted

SMILES	growth (NCI-H522 lung) [%]	growth (A549/ATCC NSCLC)	growth (COLO 205 colon) [%]	growth (SNB-75 CNS) [%]	growth (SNB-19 CNS) [%]	growth (EKVX NSCLC) [%]	growth (UO-31 renal) [%]	growth (TK-10 renal) [%]	growth (ACHN renal) [%]	growth (CAKI-1 renal) [%]	growth (MOLT-4 leukemia) [%]	growth (RPMI-8226 leukemia)	growth (OVCAR-8 ovarian) [%]	growth (OVCAR-5 ovarian) [%]	growth (MDA-MB-435 melanoma) [%]	growth (HT29 colon)	growth (SK-OV-3 ovarian) [%]	growth (T-47D breast)
COC1=CC(=O)OC(CCc2ccc3c(c2)OCO3)C1 (stereo unspecified)	76.9	96%	108	96.3	103	122	101	102	107	120	121	107%	96.1	101	112	–	–	–
CC1(C)CC2(CC(C)(C)c3cc(O)c(O)cc32)c2cc(O)c(O)cc21	37.4	97.2%	–	81.2	104	95.1	75.2	117	96.1	92.3	–	103%	97.3	–	84.8	114%	97.1	104%
CC1(C)N=C(N)N=C(N)N1c1ccc(CCCCc2ccc(S(=O)(=O)F)cc2)c(Cl)c1	–	8.36% (active)	33.2	63.2	38.7	–	–	23	22.1	–	18.2	9.22% (active)	–	–	15.7	8.74% (active)	–	-0.711% (active)
